Source: PubChem BioAssay (NCATS)
Calls of active or inactive are those of the source. Calls follow the shape of the full dose curve.

Tests used:
Assay in all cases: Confirmatory Screen for Target Class Profiling of Small Molecule Inhibitors of Methyltransferases (AID 1745852); as to activity change, negative = inhibition: % is scaled to controls: 0 for no effect and ±100 for the full control effect
[1] = molecular target: Catechol O-methyltransferase (Homo sapiens) (UniProt P21964); conditions: MTase-Glo luminescence, SAH detection, recombinant enzyme; measured here: COMT max response; stronger effect = lower value
[2] = molecular target: Guanidinoacetate N-methyltransferase (Homo sapiens) (UniProt Q14353); conditions: MTase-Glo luminescence, SAH detection, recombinant enzyme; activity change, negative = inhibition: at 57.3 µM (top of the series) unless noted; series mostly up to 57.3 µM
[3] = molecular target: Nicotinamide N-methyltransferase (Homo sapiens) (UniProt P40261); conditions: MTase-Glo luminescence, SAH detection, recombinant enzyme; measured here: NNMT max response; stronger effect = lower value
[4] = molecular target: Phenylethanolamine N-methyltransferase (Homo sapiens) (UniProt P11086); conditions: MTase-Glo luminescence, SAH detection, recombinant enzyme; measured here: PNMT max response; stronger effect = lower value
Potency is read from the fitted curve at half-maximal effect.

Sequence of Phenylethanolamine N-methyltransferase (Homo sapiens) (P11086 whole entry, looked up): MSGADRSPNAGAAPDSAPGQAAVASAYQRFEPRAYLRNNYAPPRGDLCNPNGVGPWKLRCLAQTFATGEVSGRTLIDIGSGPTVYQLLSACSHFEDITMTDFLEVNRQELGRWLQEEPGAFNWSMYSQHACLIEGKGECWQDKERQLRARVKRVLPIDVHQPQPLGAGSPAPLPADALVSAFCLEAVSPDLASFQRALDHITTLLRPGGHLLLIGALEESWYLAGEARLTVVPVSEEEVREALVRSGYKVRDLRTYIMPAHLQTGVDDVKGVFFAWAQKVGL
Sequence of Nicotinamide N-methyltransferase (Homo sapiens) (P40261 whole entry, looked up): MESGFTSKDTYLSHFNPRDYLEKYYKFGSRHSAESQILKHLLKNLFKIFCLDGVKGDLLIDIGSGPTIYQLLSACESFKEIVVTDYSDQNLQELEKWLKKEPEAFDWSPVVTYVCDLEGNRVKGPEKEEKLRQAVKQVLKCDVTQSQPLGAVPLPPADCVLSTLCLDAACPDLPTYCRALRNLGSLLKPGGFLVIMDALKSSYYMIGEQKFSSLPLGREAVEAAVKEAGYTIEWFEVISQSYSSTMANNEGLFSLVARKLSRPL
Sequence of Catechol O-methyltransferase (Homo sapiens) (P21964 whole entry, looked up): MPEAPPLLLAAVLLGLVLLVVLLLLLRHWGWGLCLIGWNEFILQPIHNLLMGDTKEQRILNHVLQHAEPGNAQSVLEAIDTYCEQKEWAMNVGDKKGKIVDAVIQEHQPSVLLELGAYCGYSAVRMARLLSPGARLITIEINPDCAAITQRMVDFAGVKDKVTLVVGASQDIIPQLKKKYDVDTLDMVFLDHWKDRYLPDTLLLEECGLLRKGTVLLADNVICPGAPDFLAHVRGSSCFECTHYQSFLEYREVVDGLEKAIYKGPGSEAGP

| Compound | activity [1] [%] | activity change, negative = inhibition [2] | activity [3] [%] | activity [4] [%] | Potency [2] |
| --- | --- | --- | --- | --- | --- |
| CCCC1=Nc2cc(C(=O)NCCCN3CCCCC3CC)ccc2Sc2ccc(C)cc21 (stereo not given) | -2.37 | 6.53% | -7.02 | 1.37 |  |
| O=C(Cn1c(=O)oc2cc(S(=O)(=O)N3CCCC3)ccc21)Nc1ccc(F)c(Cl)c1 | -3.81 | 1.53% | -2.29 | -63.9 |  |
| Cc1noc2c(NC3CCN(C)CC3)cc(-c3cccs3)nc12 | 7.59 | 13.7% [at 85.7 µM] | 0.3 | -6.76 |  |
| CN(CCCNC(=O)CCCc1nnc2n3nc(-c4ccccc4)nc3c3ccccc3n12)Cc1ccccc1 | 2.29 | 0% | -6.15 | 3.41 |  |
| O=C(CCc1nnc2n(Cc3ccc(Cl)cc3)c(=O)c3ccccc3n12)NCCN1CCCC1 | 4.15 | 1.71% | -12.3 | 0 |  |
| CN1C(=O)C(c2ccccc2)CC12CCN(c1ccnc(N)n1)CC2 (stereo not given) | 6.59 | 9.95% | 7.63 | 10.4 |  |
| Cn1nccc1-c1cc2c(cn1)CN(Cc1ccncc1)CCN2 | 1.75 | 1.99% [at 85.7 µM] | -4.82 | 0.453 |  |
| COc1ccc(OC)c2c1cc1n2CC(C)(C(=O)NC2CCCCC2)N(Cc2cccnc2)C1=O (stereo not given) | -8.96 | -5.74% | -28.2 | -10.7 |  |
| COc1cccc(CN2CCCC3(CNc4ccccc4[S+](=O)([O-])N3)C2)c1 (stereo not given) | -4.83 | -8.51% | -12.2 | -3.23 |  |
| CC(C)Cn1c(=O)c2ccccc2n2c(CCC(=O)N3CCC(Cc4ccccc4)CC3)nnc12 | -2.5 | 0.755% | -56.6 | -9.36 |  |
| Cn1ccc2c(C(=O)NCCc3cnc[nH]3)nc(-c3ccc(N4CCOCC4)cc3)cc21 | -6.99 | -0.183% [at 85.7 µM] | 2.75 | -6.64 |  |
| Cn1c(=O)n(C)c2cc(S(=O)(=O)N3CCN(C4CCCCC4)CC3)ccc21 | -4.43 | -0.234% | -8.71 | -5.99 |  |
| COc1ccc2nc([C@H]3CCN(C4CCCCC4)C3)[nH]c2c1 | -5.45 | 4.16% [at 85.7 µM] | -3.99 | -4.21 |  |
| CCOc1ccccc1CN1CCC(Cc2nc(-c3cccnc3)n[nH]2)C1 (stereo not given) | 2.59 | 0.265% | -34.4 | -0.0084 |  |
| N#Cc1cnc(N2CC3CCC(C2)N3CC(F)(F)F)s1 | -0.326 | -4.72% [at 85.7 µM] | -7.9 | -0.128 |  |
| CC1CCN(CCCNC(=O)CCc2nnc3n(Cc4ccccc4)c(=O)c4ccccc4n23)CC1 | 0.801 | 0% | -2.83 | 2.06 |  |
| CC1CCCC(NC(=O)C2(C)Cn3c(cc4occc43)C(=O)N2Cc2ccco2)C1C (stereo not given) | -10.3 | -6.55% | -20.3 | -11.1 |  |
| COc1cncc(Nc2ncc(-c3ccccc3OC)c3c2OCC3)c1 | 0.728 | 2.22% [at 85.7 µM] | -19.7 | 0.675 |  |
| COc1ccc(CCNC(=O)CCc2nnc3n(CC(C)C)c(=O)c4ccccc4n23)cc1OC | -6.74 | -2.85% | -43.7 | -6.97 |  |
| CCCC1c2cccn2CCN1C(=O)Nc1ccccc1Cl (stereo not given) | 2 |  | -4.51 | 1.09 | inactive |

| Compound | activity [1] [%] | activity change, negative = inhibition [2] | activity [3] [%] | activity [4] [%] | Potency [2] |
| --- | --- | --- | --- | --- | --- |
| COc1ccc(CNc2cc3c(cn2)CN(Cc2ccccc2)CCN3)cc1OC | 2.46 | 0.935% [at 85.7 µM] | -32.8 | 1.92 |  |
| COc1cc(F)ccc1-c1cc(-c2ccc(=O)[nH]c2)c2cncn2c1 | -95.1 | -5.99% [at 85.7 µM] | -11 | -5.79 |  |
| CC1=C[C@@H](CN(CC2CC2)CC2CC2)[C@H](C(C)C)C[C@H]1Cc1nc2ccncc2[nH]1 | 3.81 | 4.35% [at 85.7 µM] | -1.17 | 3.65 |  |
| Oc1ccc(NCCN2CCCC2)cc1 | -10.9 | -14.6% [at 114 µM] | -12.3 | -7.62 |  |
| CCCn1c(=O)c2cc(F)ccc2n2c(SCc3c(F)cccc3Cl)nnc12 | 4.81 | 0.239% | -24.8 | 0.382 |  |
| CC(C)Cn1c(=O)c2ccccc2n2c(CCC(=O)N3CCN(c4cccc(Cl)c4)CC3)nnc12 | -1.89 | 1.7% | -35.8 | -10.3 |  |
| COc1ccc(OC)c(CN2CCNc3cc(-c4ccnc(C)c4)ncc3C2)c1 | 6.21 | 6.12% [at 85.7 µM] | -5.07 | 4.8 |  |
| CCN(CC)Cc1cnc2c(C(=O)N3CCCN4CCC[C@H]4C3)cnn2c1 | -42.2 | 7.01% | 12.3 | 8.45 |  |
| COc1ccc(-c2cc3c(cn2)CN(CCc2ccccc2)CCN3)cc1OC | -0.529 | 3.81% [at 85.7 µM] | -18.9 | -48.8 |  |
| Cc1ccc2nc(CN(C)C(=O)C3CCC(=O)N(C4CCCCCC4)C3)[nH]c2c1 (stereo not given) | -3.1 | -4.65% | -9.1 | -9.49 |  |
| Nc1nc(NCc2ccc(Cl)cc2Cl)cc(C2CC(O)C2)n1 (stereo not given) | 1.79 | -2.38% | -23.3 | -0.704 |  |
| O=C(O)c1ccc2c(c1)C1C=CCC1C(c1ccc(Cl)cc1)N2 (stereo not given) | -24.7 |  | -22.4 | -23.3 | 42.9 µM (active) |
| Cc1ccc(C(=O)O)c2c1N[C@@H](c1ccc(Cl)cc1)[C@H]1CC=C[C@@H]21 | 2.12 | 0.676% | 0.978 | 2.78 |  |
| COc1ccc(-c2n[nH]n3c2nc(=O)c2ccc(C(=O)NCc4ccc(OC)c(OC)c4)cc23)cc1 | -3.17 | 0.217% | 0.962 | 0.793 |  |
| CCOc1c(CN(C)C(=O)Cn2cccc(OC)c2=O)cccc1OC | 0.499 | -5.47% | -3.91 | 0.0949 |  |
| CC1CCCCN1CCNC(=O)CCc1nnc2n(Cc3ccc(F)cc3)c(=O)c3ccccc3n12 (stereo not given) | 4.47 | 0% | -9.89 | 0.568 |  |
| CC(C)CCn1c(=O)c2ccccc2n2c(CCC(=O)N3CCN(c4ccc(F)cc4)CC3)nnc12 | 1.78 | 0% | -61.2 | -6.79 |  |
| COC(=O)c1ccc(C)c2c1C1C=CCC1[C@@H](c1ccc(C(=O)O)cc1)N2 (stereo not given in full) | -11.4 | -1.6% | -8.29 | -3.22 |  |
| CCN1CCN(c2nc3c(S(=O)(=O)c4ccc(C)cc4)nnn3c3ccccc23)CC1 | -6.68 | -2.1% | -16.7 | -10.8 |  |
| CN(CCCNC(=O)CCc1nnc2n(Cc3ccccc3)c(=O)c3ccccc3n12)Cc1ccccc1 | 1.61 | 0% | -7.26 | -2.41 |  |

| Compound | activity [1] [%] | activity change, negative = inhibition [2] | activity [3] [%] | activity [4] [%] | Potency [2] |
| --- | --- | --- | --- | --- | --- |
| Cc1cc(NS(=O)(=O)c2ccc3[nH]c(=O)[nH]c3c2)ccc1Br | 1.24 | 0.289% | -14.5 | -63.7 |  |
| CN1CCC(N2CC[C@H](c3nc4ccc(C(F)(F)F)cc4[nH]3)C2)CC1 | 7.98 | 9.6% [at 85.7 µM] | 10.1 | 7.95 |  |
| O=C(CCc1nnc2n(Cc3ccccc3Cl)c(=O)c3ccccc3n12)N1CCC(N2CCCCC2)CC1 | 0 | 0.582% | -1.92 | 0 |  |
| COc1ccc(CCN2C(=O)c3ccc(-c4ccco4)n3CC2(C)C(=O)NC2CCCC2)cc1OC (stereo not given) | -9.3 | -6.46% | -65.9 | -5.82 |  |
| O=C(CCc1nnc2n(Cc3ccccc3Cl)c(=O)c3ccccc3n12)NCCc1c[nH]c2ccccc12 | 4.12 | 0% | -2.9 | -5.42 |  |
| CCCS(=O)(=O)N1CCCC(Cn2c(C)nc3cccnc32)C1 (stereo not given) | 1.15 | 2.96% | 7.76 | 4.99 |  |
| CNC(=O)NCCc1ncc(C)n1C1CCCCCCC1 | 1.76 | 2.65% | -4.6 | -0.137 |  |
| COc1ccc(-c2n[nH]n3c2nc(=O)c2ccc(C(=O)NC(C)c4ccc(F)cc4)cc23)cc1 (stereo not given) | -18.7 | -8.96% | -25 | -17.7 |  |
| O=C1c2ccccc2C(=O)c2cc(S(=O)(=O)Nc3ccc(Br)cc3)ccc21 | 0.0189 | -0.0818% | -13.8 | -18.5 |  |
| Cc1ccsc1CCNC(=O)Cn1c(=O)oc2cc(S(=O)(=O)N3CCCC3)ccc21 | -8.14 | -1.17% | -5.53 | -81.8 |  |
| COc1ccc(CN2C[C@@H](CO)[C@H](c3ccncc3)C2)c(OC)c1 | 7.35 | 7.27% | -21.3 | 8.2 |  |
| CC1(C(=O)NC2CCCCC2)Cn2c(c(-n3cccc3)c3ccccc32)C(=O)N1Cc1ccccn1 (stereo not given) | 0 | 0% | -45.4 | 2.72 |  |
| CCCn1c(C)cnc1CC1CCN(C(=O)NCc2ccc(OC)cc2)C1 (stereo not given) | -4.22 | 6.2% | -3.34 | -1.44 |  |
| Fc1cccc(-c2nnn3c2nc(NCCc2ccccc2)c2ccccc23)c1 | -4.7 | -1.64% | -12.6 | -9.28 |  |
| O=C(CCn1c(=O)[nH]c2cc(S(=O)(=O)N3CCCCC3)ccc21)Nc1ccc(Cl)cc1 | -1.03 | 0% | -18.8 | -3.3 |  |
| O=[S+]1([O-])NC2(CCCN(Cc3c(F)cccc3Cl)C2)COc2ccccc21 (stereo not given) | -6.32 | 2.18% | -5.33 | -3.56 |  |
| O=C(NCc1cccc(Cl)c1)c1cnc2c(c1)N(C(=O)Cc1ccc(O)cc1)CCC2 | -2.5 | -3.31% [at 85.7 µM] | -5.79 | -1 |  |
| CCOc1cc(OCC)c2c(-c3ccccc3)cc(=O)oc2c1 | -64.6 |  | -49.7 | -65.2 | 15.2 µM (active) |
| Cc1cc2c(cc3n2CC(C)(C(=O)NC2CCCCCCC2)N(Cc2ccco2)C3=O)o1 (stereo not given) | -1.76 | 0% | -37.5 | -6.55 |  |
| CCCCNC(=O)c1cccc(-c2cc(N3CCN(C)CC3)nc(N)n2)c1 | -2.86 | -5.28% | -3.76 | -4.09 |  |
